Test results from PubChem BioAssay AID2283166 (EPA ToxCast).
Results filed as inconclusive are left out. The source made the active and inactive calls. Rule for the calls: active = hit-call score of the fitted dose curve at least 0.9, where 1 is the maximum; inconclusive = response in the unintended direction; inactive = score below 0.9.

Target: human Interleukin-1 Receptor-Associated Kinase 4 (IRAK4), IRAK4 (gene 51135) (UniProt Q9NWZ3)
Test: NVS_ENZ_hIRAK4: NovaScreen (NVS) Enzymatic Assay for human Interleukin-1 Receptor-Associated Kinase 4 (IRAK4)
Description: NVS_ENZ_hIRAK4 is a biochemical, single-readout assay that uses extracted gene-proteins in a cell-free assay. Measurements were taken 1 hour after chemical dosing in a 384-well plate.NVS_ENZ_hIRAK4 is one of one assay component(s) measured or calculated from the NVS_ENZ_hIRAK4 assay. It is designed to make measurements of enzyme activity, a form of enzyme reporter, as detected with fluorescence intensity signals by Fluorescence and electrophoretic mobility shift technology.Data from the assay component NVS_ENZ_hIRAK4 was analyzed into 1 assay endpoint. This assay endpoint, NVS_ENZ_hIRAK4, was analyzed in the positive analysis fitting direction relative to DMSO as the negative control and baseline of activity. Using a type of enzyme reporter, loss-of-signal activity can be used to understand changes in the enzymatic activity as they relate to the gene IRAK4. Furthermore, this assay endpoint can be referred to as a primary readout, because this assay has produced […] where this one serves a enzymatic activity function. To generalize the intended target to other relatable targets, this assay endpoint is annotated to the kinase intended target family, where the subfamily is […].
Binding assays used specific radioligands (tritiated, iodinated) with non-radioactive competitive displacement ligands in agonist or antagonist protocols (as indicated) and various reference compounds and inhibitors to titrate specific binding to receptors and transporters. Most enzyme assays (CYPs, kinases, phosphatases, proteases, HDACs) used recombinant protein and specific substrates (fluorescence mostly, some colorimetric and radioactive) and inhibitors, followed by a biochemical separation of substrate and product. All assays for the biochemical HTS were initially run in duplicate at a single concentration (10 uM for CYP450 assays and 25 uM for all others). Assay-chemical combinations meeting a pre-defined threshold (e.g., 30% inhibition and other criteria defined below) were then run in singleton concentration-response format with maximum concentration of 20 uM for CYPs and 50 uM for all others. Each assay was run with positive and negative controls, and concurrent controls on every plate. The follow-up (secondary) screen tested active chemical-pairs in concentration series, as well as a few additional assays not tested in the primary screen, some selected negative inactives, and several cases re-run in the concentration series for confirmatory purposes.

human Interleukin-1 Receptor-Associated Kinase 4 (IRAK4), IRAK4 (gene 51135), sequence (Q9NWZ3 whole entry, looked up): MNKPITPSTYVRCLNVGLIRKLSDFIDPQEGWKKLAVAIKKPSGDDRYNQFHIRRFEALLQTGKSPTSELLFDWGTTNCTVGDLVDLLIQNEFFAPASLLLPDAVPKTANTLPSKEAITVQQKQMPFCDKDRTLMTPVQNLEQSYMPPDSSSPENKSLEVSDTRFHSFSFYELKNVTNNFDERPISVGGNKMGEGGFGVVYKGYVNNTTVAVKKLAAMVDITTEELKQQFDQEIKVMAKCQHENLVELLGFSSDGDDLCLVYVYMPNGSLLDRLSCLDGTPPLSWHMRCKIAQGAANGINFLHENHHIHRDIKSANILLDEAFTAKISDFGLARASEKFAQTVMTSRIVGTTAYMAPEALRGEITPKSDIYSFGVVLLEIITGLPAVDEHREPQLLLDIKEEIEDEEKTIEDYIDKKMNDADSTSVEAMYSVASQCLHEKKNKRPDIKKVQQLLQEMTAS

| Compound | outcome |
| --- | --- |
| CCOC(=O)C(Cl)Cc1cc(-n2nc(C)n(C(F)F)c2=O)c(F)cc1Cl (stereo not given) | inactive |
| CNC(=S)S | inactive |
| Cc1ccc(N=CN(C)C=Nc2ccc(C)cc2C)c(C)c1 | inactive |
| COP(=S)(OC)Oc1ccc([N+](=O)[O-])cc1 | inactive |
| CCCCNC(=O)OCC#CI | inactive |
